Reference: PubChem BioAssay AID652104 (National Center for Advancing Translational Sciences (NCATS), 2013)
In all, about 410,000 compounds went through this assay and about 7,200 (1.8%) were called active. About 7% were inconclusive and are not listed. The entries come from a sample that favours actives as a whole. A call without a number means that no potency is given here. Unmarked numbers belong to inactive results. The call rests on the fitted dose curve; in most records, active means well fitted activation curve with a large enough effect; inconclusive means small, poorly fitted or top-dose-only effect, or another doubt; inactive means no such curve, though single readings can be large or run the other way.

Assay: qHTS of TDP-43 Inhibitors; further: nearly all actives have a fitted effect of over 50% in size
Details: TDP-43 expressing yeast growth rescue, BacTiter-Glo, 24 h; series mostly up to 46.1 µM
Procedure, shortened: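 Growth rescue of TDP-43-toxic yeast measured as ATP luminescence (BacTiter-Glo). Cells grown to mid-log in raffinose, induced in galactose at OD600=0.02, exposed to compound 24 hr at 30 deg C.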
Potency means the concentration at half of the fitted maximal effect.

SMILES	Potency
CCOC(=O)c1c(C)oc2ccc(N(C(=O)c3ccncc3)S(=O)(=O)c3ccc(CC)cc3)cc12	inactive
O=C(c1ccccc1F)N1CCC(c2nc3c(nnn3Cc3cccc(F)c3)c(=O)[nH]2)CC1	inactive
Cc1cccc(NC(=O)C2CCN(S(=O)(=O)c3c(C)noc3/C=C/c3ccco3)CC2)c1	inactive
CCN(Cc1ccccc1)S(=O)(=O)c1ccc2c(c1)CCCN2C(C)=O	inactive
CCCNC(=O)C1(C)CCN1C(=O)C1(c2ccccc2)CC1 (stereo not drawn)	inactive
Cc1nnc(NC(=O)CSc2nc3c([nH]c4ccccc43)c(=O)n2-c2cccc(Cl)c2)s1	inactive
Cc1ccc(-c2ccc(CN3C(C(C)C)C(=O)N(Cc4cn(CCC5OCCCO5)nn4)CCS3(=O)=O)cc2)cc1 (stereo not drawn)	35.5 µM (active)
O=C(c1ccccc1)c1ccc(OC(=O)N2CCCC2)cc1	11.2 µM (active)
O=C(CSc1oc(-c2ccccc2)nc1S(=O)(=O)c1ccc(Br)cc1)NC1CCCCC1	inactive
CCCn1c(C2CCCN2c2nc(-c3ccc(OC)cc3)cs2)nc2ccccc21 (stereo not drawn)	inactive
CO/N=C(\N)c1ccc([N+](=O)[O-])cc1	inactive
Cc1cccc(-n2ncc(C(=O)N3CCC(C)CC3)c2C2CCN(C(=O)OC(C)(C)C)CC2)c1	inactive
Cc1nn2c(=O)cc(COC(=O)c3ccccc3NC(=O)COc3ccccc3C)nc2s1	inactive
COc1cccc(CNCc2c(C(=O)O)n(Cc3ccc(C)cc3)c3cc(C)ccc23)c1OC	inactive
CC(C)(C)NC(=O)NC(=O)COC(=O)CCC1CCCCC1	inactive
CC(C)(C)C1CCc2c(sc(NC(=O)c3ccccc3F)c2C(=O)N2CCCCC2)C1 (stereo not drawn)	inactive
C[C@@H](Nc1nc(-c2ccccc2)nc2c1oc1ccccc12)C(=O)O	inactive
Cc1ccccc1N(C(=O)CNC(=O)c1cccs1)C(C(=O)NC1CCCC1)c1ccncc1 (stereo not drawn)	inactive
COc1cc(OC)c(NC(=O)Cc2ccc(-n3c(C)nc4cccnc43)cc2)cc1Cl	inactive
CCOc1ccc(OCC)c(NS(=O)(=O)c2ccc3[nH]c(=O)ccc3c2)c1	inactive
COc1ccccc1C1C(C(=O)N2CCCCC2)=C(C)Nc2nc3ccccc3n21 (stereo not drawn)	inactive
COc1ccc(CN2CN(C3CCCC3)CSC2=S)cc1	15.8 µM (active)
Cc1cccc(OCCSc2nc3ccccc3n2CC(=O)N2CCCCC2)c1C	35.5 µM (active)
CC(=O)Nc1cc(C(=O)NCc2ccc(F)cc2Cl)ccc1Sc1ccc(Cl)cc1	11.2 µM (active)

SMILES	Potency
O=C(COC(=O)CSc1nnc(-c2ccc(Cl)cc2)o1)Nc1cc(Cl)cc(Cl)c1	inactive
Cc1nc(N)sc1-c1ccccc1	inactive
Cc1nc2ccn(Cc3cccs3)c(=O)c2cc1C(=O)NCc1ccc(Cl)cc1	inactive
C=CCn1c(-c2ccccc2OCC)n[nH]c1=S	inactive
Cc1cc(C)c(S(=O)(=O)N2CCOCC2)cc1C	inactive
Cc1ccccc1CNC(=O)c1ccc(NC(=O)N2CCCCc3ccccc32)cc1	inactive
CC1CC(=S)Nc2ccccc2N1Cc1ccccc1 (stereo not drawn)	14.1 µM (active)
COc1ccc(CCNC(=O)c2cc(=O)c3c(C)cc(C)cc3o2)cc1OC	inactive
COc1cccc(Cn2c(SCc3ccc(C(=O)N4CCC(C)CC4)cc3)nc3ccncc32)c1	inactive
CCc1nnc(SCC(=O)Nc2cc(OC)ccc2OC)nc1CC	inactive
Cc1cc(NC(=O)CC(C)C)cc(-c2nc3ncccc3o2)c1O	inactive
O=C(CCCn1c(=O)c2cccn2c2cccnc21)NCc1ccc(F)cc1	inactive
CCCSc1nc2sc3c(c2c(=O)n1-c1cccc(Br)c1)CC(C)(C)OC3	inactive
COc1ccccc1NC(=O)C1=C(C)Nc2nc(SCC(=O)c3ccc(C)cc3)nn2C1c1ccccc1C (stereo not drawn)	inactive
CCc1ccc(C2C(C(=O)Nc3ccccc3)=C(C)Nc3c(C(=O)Nc4ccc(C)cc4)cnn32)cc1 (stereo not drawn)	inactive
Cc1ccc2onc(CC(=O)N3CCN(c4ccc(Cl)cc4)CC3)c2c1	20 µM (active)
Cc1ccc2c(c1)N(C(=O)CCC(=O)NCc1ccccc1F)CC(C)O2 (stereo not drawn)	inactive
NC(=O)Nc1ccc(C(=O)OCC(=O)NC2CCCc3ccccc32)cc1 (stereo not drawn)	inactive
Cc1ccc(C(=O)Nc2ccc(C(=O)O)cc2)cc1S(=O)(=O)Nc1ccccc1	inactive
Cc1ccc(-c2nn3c(=O)cc(CN4CCN(C(=O)Nc5cccc(C(F)(F)F)c5)CC4)nc3s2)cc1	inactive
CCOc1ccc(N(CC)C(=O)c2cc3c(=O)oc4ccccc4c3s2)cc1	inactive
COc1cc(OC)cc(-c2nc3nc(C)c(CCC(=O)Nc4ccc(C)cc4)c(C)n3n2)c1	inactive
COc1cc(NC(=O)CN2CCN(S(=O)(=O)c3ccc(Br)cc3)CC2)cc(OC)c1	inactive
CCNC(=O)c1cc2n(n1)CCCN(Cc1ccc(C)cc1)C2=O	inactive
